This is an account of results in PubChem BioAssay (NCATS).

Each structure is given as a SMILES string. Results filed as inconclusive are left out. Activity calls are given as the source filed them. Calls follow the shape of the dose curve; as a rule, active = well fitted inhibition curve with a large enough effect; inconclusive = small, poorly fitted or top-dose-only effect, or effect the other way, or another doubt; inactive = flat fitted curve, though single readings scatter.

The nature of the assay: qHTS Assay for Identification of Small Molecule Antagonists for Thrombopoietin (TPO) Signaling Pathway (AID 918). Also: nearly all actives have a fitted effect of over 60% in size. As to conditions: TPO-dependent cell signaling reporter, antagonist mode. The procedure, abridged: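 Murine Ba/F3 cells expressing human TPO receptor and a Glycoprotein IIb promoter-luciferase reporter, IL-3-starved overnight, treated with compound plus TPO at EC50 (26 pM final). After 24 h at 37 C, luminescence read to detect inhibitors.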
(In general: In qHTS, concentration-response curves come from the screen itself.)
Potency is read from the fitted curve at half-maximal effect.

Turning to `CC[C@@]1(O)C(=O)OCc2c1cc1n(c2=O)Cc2cc3ccccc3nc2-1`, the Potency is 126 nM (active).
Consider `COc1ccc2c(c[n+](C)c3c4cc5c(cc4ccc23)OCO5)c1OC`, for which the Potency is 2000 nM (active).
